HCV inh – qHTS Assay for Inhibitors of Hepatitis C Virus (HCV); Huh7.5.1 HCVcc-Cre infection, luciferase reporter, 44 h; Potency, µM (titrated, usually from 41.8 µM), actives largely listed as inhibitors; 340,000 tested, 3.4% active
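A cell-based infection assay in which seeded cells (1,000 per well) receive test compound after 4 h, are inoculated with HCVcc-Cre at approximately 0.5 moi, and are incubated 44 h before luminescence detection.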
AmpC inh no detg – qHTS Inhibitors of AmpC Beta-Lactamase (assay without detergent) | P00811 | AmpC nitrocefin hydrolysis, absorbance 480 nm, 0.0001% Triton | Potency, µM (highest dose often 57.1 µM), usual class: inhibitors | 330,000 tested, 0.52% active; note: nearly all actives have a fitted effect of over 20% in size
Target sequence (P00811 whole entry, looked up): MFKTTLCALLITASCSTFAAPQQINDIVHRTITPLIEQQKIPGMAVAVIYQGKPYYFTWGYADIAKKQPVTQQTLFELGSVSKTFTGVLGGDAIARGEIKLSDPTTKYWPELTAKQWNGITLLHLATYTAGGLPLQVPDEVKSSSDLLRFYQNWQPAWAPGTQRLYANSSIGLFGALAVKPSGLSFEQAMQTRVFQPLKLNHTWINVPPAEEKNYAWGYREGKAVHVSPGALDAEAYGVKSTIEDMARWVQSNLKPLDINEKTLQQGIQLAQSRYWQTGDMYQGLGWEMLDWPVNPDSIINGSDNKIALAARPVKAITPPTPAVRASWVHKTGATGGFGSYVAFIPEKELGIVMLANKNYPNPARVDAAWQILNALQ
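AmpC (5.3 nM in the dispensed reagent) in 20 mM phosphate pH 7.0 with 0.01% (detergent screen) or 0.0001% Triton X-100 was preincubated with compounds for 15 min at room temperature. Nitrocefin was then added from an 800 uM solution, and hydrolysis was followed at 480 nm.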
FMDV antiviral – High Throughput Screening for Foot and Mouth Disease Virus Antivirals; FMDV antiviral cell-based qHTS; Potency, µM (top dose mostly 57.9 µM), actives largely listed as inhibitors; 410,000 tested, 1.2% active; AID 1159524, 2015; calls by dose curve; tested in HEK293T cells; note: read-out not given here; nearly all actives have a fitted effect of over 45% in size
AmpC detergent – qHTS Inhibitors of AmpC Beta-Lactamase (assay with detergent); AmpC hydrolysis of nitrocefin, absorbance 480 nm, 0.01% Triton; Potency, µM (top dose mostly 114 µM), actives largely listed as inhibitors; 370,000 tested, 0.041% active; AID 485294, 2010; note: nearly all actives have a fitted effect of over 25% in size
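AmpC (5.3 nM in the dispensed reagent) in 20 mM phosphate pH 7.0 with 0.01% (detergent screen) or 0.0001% Triton X-100 was preincubated with compounds for 15 min at room temperature. Nitrocefin was then added from an 800 uM solution, and hydrolysis was followed at 480 nm.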
HCMV inh – qHTS Assay for inhibitors of the human cytomegalovirus (HCMV); HFF cells, HCMV-luciferase reporter, 72 h; active compounds read low; activity change, negative = inhibition, % at 57.5 µM; 410,000 tested, 4.5% active; AID 1259415, 2018; in the data active = activity change below about -60%; inconclusive = no clear call, values can overlap the other calls; inactive = above about -39%
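Inhibition of viral replication was scored as loss of reporter luminescence in HFFs infected with HCMV-luciferase (MOI 1 PFU/cell) for 72 h; compounds tested at 2 doses, normalized to buffer and Salinomycin controls.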
Of the large screens only hits and unclear results are named; the others gave an inactive call; ! = not confirmed by another sample. This is a sample that favours compounds with a hit; in the whole collection about 7.3% have one here. Unless noted, calls come from the whole dose curve; as a rule, active = well fitted curve in the direction sought with a large enough effect; inconclusive = small, poorly fitted or top-dose-only effect, or another doubt; inactive = no such curve, though single readings can be large; an effect the other way counts as inactive or inconclusive.

CN(C)c1ccc(-c2n(C)c3ccccc3[n+]2C)cc1	HCV inh 8.9µM, HCMV inh -97 (no result: FMDV antiviral)
CCN(Cc1ccccc1)S(=O)(=O)c1ccc(F)c(C(=O)Nc2ccc(C(C)C)cc2)c1	FMDV antiviral inconclusive (no result: HCV inh, AmpC inh no detg)
Oc1ccc(CCNc2ncnc3ccc(Cl)cc23)cc1	HCV inh 3.2µM, FMDV antiviral 10µM, HCMV inh -98
FC(F)(F)c1ccc(Nc2cc3c(cn2)ncn3Cc2ccco2)cc1	none (no result: HCV inh, AmpC inh no detg, FMDV antiviral, AmpC detergent)
CCOC(=O)c1[nH]c2ccccc2c1NC(=O)c1ccc(C)c(C)c1	none (no result: HCV inh, AmpC inh no detg)
NC(=S)N/N=C/c1ccccc1OCCSc1ccc(Cl)cc1	HCV inh inconclusive, FMDV antiviral 35µM, HCMV inh -69
COc1cc(/C=C2/SC(=O)NC2=O)ccc1OC(=O)c1ccco1	none
CCCN1C(C)C(C(=O)OCC)=CN(Cc2ccc(Br)cc2)S1(=O)=O (centres undefined)	HCV inh inconclusive, FMDV antiviral inconclusive (no result: AmpC detergent)
Cc1nn(CC(=O)NC(C)C(C)C)c(C)c1S(=O)(=O)N1CCCCC1 (centres undefined)	none
CCC(=C(c1ccc(O)cc1)c1ccc(OCCN(C)C)cc1)c1ccccc1	none (no result: HCV inh, AmpC inh no detg, AmpC detergent)
COCCCNC(=O)Cc1c(C)c2c(cc(C)c3c(C(C)(C)C)coc32)oc1=O	HCV inh 11µM
COc1cc(C(=O)NC(=S)Nc2ccccc2N2CCOCC2)cc(OC)c1OC	HCV inh inconclusive, AmpC inh no detg 16µM (no result: HCMV inh)
COc1cccc(Nc2nccc3[nH]c(-c4cccc(C(C)C)c4)nc23)c1	none (no result: HCV inh, AmpC inh no detg, FMDV antiviral, AmpC detergent)
COC(=O)c1cn(-c2ccccc2)nc1-c1ccccc1	HCV inh 11µM, AmpC detergent inconclusive
Cn1c(=O)c2c(-c3ccccc3)n3c(c2n(C)c1=O)C(c1ccc([N+](=O)[O-])cc1)Nc1ccccc1-3 (centres undefined)	HCMV inh -68 (no result: HCV inh, AmpC inh no detg)
COc1ccc(CCC(=O)NCc2ccc3c(c2)CCN3C(=O)c2cccc(C)c2)cc1	FMDV antiviral inconclusive, HCMV inh -72 (no result: HCV inh, AmpC inh no detg)
COc1ccc(N2CCN(c3nc4ccc(C(=O)c5ccccc5)cc4n4cnnc34)CC2)cc1	none (no result: HCV inh, AmpC inh no detg)
O=C(CCl)N(Cc1ccccc1)c1ccccc1	HCV inh 5µM, FMDV antiviral 22µM, AmpC detergent inconclusive, HCMV inh -98
CCN1C(=O)[C@H]2[C@@H](c3ccc(C)cc3)N[C@]3(CCCN(CCC(C)C)C3=O)[C@H]2C1=O	none (no result: HCV inh, AmpC inh no detg, AmpC detergent)
CN1C(=O)[C@@H]2C[C@@]3([C@@]45C[C@H]6C(=O)N(C)[C@@H](Cc7ccccc7)C(=O)N6[C@@H]4Nc4ccccc45)c4ccccc4N[C@H]3N2C(=O)[C@@H]1Cc1ccccc1	HCV inh inconclusive, AmpC detergent inconclusive, HCMV inh -68
CC(=O)Nc1sc2c(c1C(c1ccc(F)cc1)N1CCOCC1)CCCC2 (centres undefined)	FMDV antiviral inconclusive, HCMV inh -86
CCOC(=O)N1CCN(S(=O)(=O)N2CCCC(C(=O)NCc3ccc(F)cc3)C2)CC1 (centres undefined)	none
O=C(c1ccc(S(=O)(=O)Nc2ccc(F)cc2)cc1)N1CCN(C(=O)c2ccco2)CC1	HCMV inh -69
Cc1nc2ccccc2n1CC(=O)NC(C)C1CC2CCC1C2 (centres undefined)	HCV inh inconclusive, FMDV antiviral inconclusive, HCMV inh -65
O=C(C[C@@H]1C=C[C@@H](NC(=O)C2CC2)[C@@H](CO)O1)NCc1ccccc1Cl	HCMV inh -62 (no result: HCV inh, AmpC inh no detg, AmpC detergent)
CC(C)Cc1cc(C(=O)N2CCN(c3ccc(F)cc3)CC2)no1	AmpC inh no detg 0.316µM
CN(C)c1ccc2c3c(cccc13)C(=O)N(c1ccccc1)C2=O	none (no result: HCV inh, FMDV antiviral, HCMV inh)
CCC(CO)Nc1ncnc2onc(-c3ccc(F)cc3)c12 (centres undefined)	AmpC detergent inconclusive
CCOc1ccc(N2CC(NC(=O)c3ccco3)CC2=O)cc1 (centres undefined)	none (no result: HCV inh, AmpC inh no detg)
O=C(Nc1ccccc1C(=O)Nc1ccccc1)c1ccco1	none
O=C(CCCCCn1c(=O)[nH]c2ccccc2c1=O)NC1CCCC1	none (no result: HCV inh, AmpC inh no detg, FMDV antiviral, AmpC detergent)
Cc1cccn2c(=O)c(C=C(C#N)C#N)c(N3CCN(C)CC3)nc12	none
CC(=O)Nc1cccc(NC(=O)CSc2ncc(-c3ccc(Cl)cc3)n2Cc2ccco2)c1	HCV inh 10µM, FMDV antiviral 14µM
Cc1ccc(-c2n[nH]c3c2C(c2ccc(C(C)(C)C)cc2)NC3=O)cc1 (centres undefined)	none (no result: HCV inh, AmpC inh no detg)
Cc1ccc(-c2noc(CNC(=O)c3ccccc3)n2)cc1	none (no result: HCV inh, AmpC inh no detg)
C[C@H]1[C@@H](NS(=O)(=O)c2ccc(Br)cc2)CC[C@@]23CCCN2C(=O)CCC[C@@H]13	none (no result: HCV inh, AmpC inh no detg, FMDV antiviral, AmpC detergent)
N#Cc1ccc(-c2csc(NNC(=O)c3ccc(Br)cc3)n2)cc1	HCV inh 8.91µM, AmpC inh no detg inconclusive, AmpC detergent inconclusive, HCMV inh -105.6
COc1ccc(N(CC(=O)N2CCN(c3cccc(C)c3C)CC2)S(=O)(=O)c2c(C)noc2C)cc1	HCV inh inconclusive, HCMV inh -65!
CC(/C=C/c1ccccc1)=N/NC(=O)c1cc([N+](=O)[O-])cc([N+](=O)[O-])c1	none
CN(Cc1ccccc1)C(=O)c1ccc(NC(=O)Cc2ccc(NC(=O)C3CCN(C(=O)CCc4ccccc4)CC3)cc2)cc1	HCV inh inconclusive, HCMV inh -89 (no result: AmpC inh no detg, AmpC detergent)
COC(=O)COc1cccc2c(=O)n(CC(=O)N3CCCc4ccccc43)ccc12	AmpC inh no detg 0.63µM, AmpC detergent inconclusive
CCN(C#N)c1nc(N(C)C)nc(N(C)C)n1	HCV inh 10µM
CC(NC(=O)c1ccco1)c1nnc2n1CCN(Cc1ccc(Cl)cc1)CC2 (centres undefined)	none (no result: HCV inh, AmpC inh no detg, AmpC detergent, HCMV inh)
COc1cccc(NC(=S)N(CCc2c(C)[nH]c3ccc(C)cc23)Cc2cccs2)c1	HCV inh inconclusive
NCCc1c(-c2ccccc2)n(-c2ccccc2)c2ccccc12	HCV inh 11µM
Cc1nc2ccccc2n1CC(=O)NN	HCMV inh inconclusive
CN1CCC(N2CCN(C3CN(Cc4cn(Cc5cccc(C(F)(F)F)c5)nn4)S(=O)(=O)C3)CC2)CC1 (centres undefined)	none (no result: HCV inh, AmpC inh no detg, AmpC detergent)
CCOC(=O)COc1cccc2c(=O)n(CC(=O)NCc3ccccc3)ccc12	HCMV inh -70
Cc1cccn2cc(-c3cccc(NS(=O)(=O)c4ccc(Cl)c(Cl)c4)c3)nc12	HCMV inh -91.1 (no result: HCV inh, AmpC inh no detg)
CCCCNc1ncnc2c1cnn2-c1ccc(Cl)cc1	HCV inh 10µM, AmpC detergent inconclusive
CC(=NCCN1CCOCC1)C1=C(O)c2ccccc2C1=O	AmpC detergent inconclusive, HCMV inh -102
CCN(CC(=O)Nc1ccc(Br)cc1F)CC(=O)NC1CCS(=O)(=O)C1 (centres undefined)	none
Cc1cc(C)c(NC(=O)CN(C)S(=O)(=O)c2ccc3c(c2)c(=O)n(C)c(=O)n3C)c(C)c1	none (no result: HCV inh, AmpC inh no detg)

Screening results as filed in PubChem.
